Reference: PubChem BioAssay (EPA / NIEHS)
Activity calls are given as the source filed them. The calls were made as follows: active = hit-call score of the fitted dose curve at least 0.9, where 1 is the maximum; inactive = score below 0.9.

Key:
Details in all cases: mRNA level, 48 h; actives raise or lower the signal
[1] = read-out: Cytochrome P450 3A7 (Homo sapiens) (UniProt P24462); experiment: LTEA_HepaRG_CYP3A7: Life Technologies and Expression Analysis (LTEA) Assay for CYP3A7 using HepaRG (AID 2283492)
Summary of the method: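 HepaRG cells plated 48 h, then dosed in serum-free induction medium for 48 h at 8 concentrations (top 100 uM, half-log steps, 0.5% DMSO). CYP3A7 mRNA by qRT-PCR, normalised to ACTB/GAPDH/POLR2A; bidirectional fit versus DMSO.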

[2] = read-out: Fatty Acid-Binding Protein 1 (FABP1), FABP1 (gene 2168); experiment: LTEA_HepaRG_FABP1: Life Technologies and Expression Analysis (LTEA) Assay for Fatty Acid-Binding Protein 1 (FABP1) using HepaRG (AID 2283494)
Summary of the method: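 Values reflect bidirectional concentration-response fitting of FABP1 mRNA change against 0.5% DMSO controls. Human HepaRG cultures received eight half-log doses (top 100 uM) for 48 h; expression quantified by TaqMan qRT-PCR with housekeeping-gene normalization.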

[3] = read-out: Cytochrome P450 4A22 (Homo sapiens) (UniProt Q5TCH4); experiment: LTEA_HepaRG_CYP4A22: Life Technologies and Expression Analysis (LTEA) Assay for Cytochrome P450 4A22 (CYP4A22) using HepaRG (AID 2283495)
Summary of the method: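 qRT-PCR of CYP4A22 mRNA (Fluidigm TaqMan, normalized to three housekeeping genes) after 48 h chemical exposure of HepaRG cells; 8-point half-log series, top 100 uM, 0.5% DMSO vehicle. Bidirectional curve fitting vs DMSO baseline.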

[4] = read-out: Cytochrome P450 7A1 (Homo sapiens) (UniProt P22680); experiment: LTEA_HepaRG_CYP7A1: Life Technologies and Expression Analysis (LTEA) Assay for Cytochrome P450 7A1 (CYP7A1) using HepaRG (AID 2283496)
Summary of the method: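 HepaRG, 48 h exposure, 8-pt half-log series from 100 uM, 0.5% DMSO vehicle, duplicates. Readout: TaqMan qRT-PCR mRNA vs three housekeeping genes; bidirectional curve fit against DMSO baseline.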

[5] = read-out: Glutathione S-Transferase (GSTA2), GSTA2 (gene 2939); experiment: LTEA_HepaRG_GSTA2: Life Technologies and Expression Analysis (LTEA) Assay for Glutathione S-Transferase (GSTA2) using HepaRG (AID 2283497)
Summary of the method: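 Oxidative-stress marker GSTA2 is quantified by TaqMan qRT-PCR in HepaRG cultures treated 48 h across an eight-point range to 100 uM. Expression is normalized to endogenous controls and compared with 0.5% DMSO vehicle.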

[6] = read-out: Glutamate-cysteine ligase catalytic (GCLC), GCLC (gene 2729); experiment: LTEA_HepaRG_GCLC: Life Technologies and Expression Analysis (LTEA) Assay for Glutamate-cysteine ligase catalytic (GCLC) using HepaRG (AID 2283498)
Summary of the method: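 Oxidative-stress marker GCLC is measured as mRNA change in human HepaRG liver cells after 48 h chemical treatment in 0.5% DMSO, eight concentrations from 100 uM. Activity is fitted bidirectionally against vehicle.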

[7] = read-out: growth arrest and DNA damage 45 (GADD45G), GADD45G (gene 10912); experiment: LTEA_HepaRG_GADD45G: Life Technologies and Expression Analysis (LTEA) Assay for growth arrest and DNA damage 45 (GADD45G) using HepaRG (AID 2283499)
Summary of the method: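 Differentiated human HepaRG cells in serum-free induction medium were exposed for 48 h to 8 half-log concentrations up to 100 uM in 0.5% DMSO, in duplicate. GADD45G mRNA was measured by TaqMan qRT-PCR, normalised to ACTB, GAPDH and POLR2A, and fitted bidirectionally against DMSO.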

[8] = read-out: Glutamate-cysteine ligase regulatory (GCLM), GCLM (gene 2730); experiment: LTEA_HepaRG_GCLM: Life Technologies and Expression Analysis (LTEA) Assay for Glutamate-cysteine ligase regulatory (GCLM) using HepaRG (AID 2283500)
Summary of the method: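 Endpoint is GCLM transcript level by qRT-PCR, normalized to three housekeeping genes, after 48 h chemical exposure of human HepaRG cells (0.5% DMSO vehicle, top 100 uM, half-log dilutions). Fitting was bidirectional relative to DMSO.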

[9] = read-out: Glutathione S-transferase M3 (GSTM3), GSTM3 (gene 2947); experiment: LTEA_HepaRG_GSTM3: Life Technologies and Expression Analysis (LTEA) Assay for Glutathione S-transferase M3 (GSTM3) using HepaRG (AID 2283501)
Summary of the method: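 Differentiated HepaRG cells in serum-free induction medium were exposed in duplicate for 48 h to 8 half-log concentrations up to 100 uM in 0.5% DMSO. GSTM3 mRNA was measured by TaqMan qRT-PCR, normalized to ACTB/GAPDH/POLR2A, and fitted bidirectionally versus DMSO.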

CYP3A5 (gene 1577) = experiment: LTEA_HepaRG_CYP3A5: Life Technologies and Expression Analysis (LTEA) Assay for CYP3A5 using HepaRG (AID 2283493)
Summary of the method: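 Human HepaRG hepatic cells receive 48 h chemical treatment at eight concentrations (half-log steps from 100 uM) in 0.5% DMSO. Expression of CYP3A5 is quantified by Fluidigm qRT-PCR and normalized to three reference genes.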

Measured: AC50

Cytochrome P450 3A7 (Homo sapiens), sequence (P24462 whole entry, looked up): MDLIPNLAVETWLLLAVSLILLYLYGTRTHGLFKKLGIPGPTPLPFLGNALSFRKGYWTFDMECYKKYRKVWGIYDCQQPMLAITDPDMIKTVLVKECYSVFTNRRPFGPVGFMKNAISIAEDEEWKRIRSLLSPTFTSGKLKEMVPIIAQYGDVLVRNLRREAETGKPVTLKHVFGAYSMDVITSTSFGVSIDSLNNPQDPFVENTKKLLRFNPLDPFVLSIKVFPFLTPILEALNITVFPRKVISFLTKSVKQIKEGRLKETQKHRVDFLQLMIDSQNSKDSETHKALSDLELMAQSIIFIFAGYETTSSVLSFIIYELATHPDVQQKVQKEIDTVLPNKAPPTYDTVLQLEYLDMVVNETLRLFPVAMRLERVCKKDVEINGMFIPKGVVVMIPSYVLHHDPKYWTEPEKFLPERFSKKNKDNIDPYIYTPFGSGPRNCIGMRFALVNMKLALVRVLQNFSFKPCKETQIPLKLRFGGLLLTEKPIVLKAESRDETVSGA

Nc1cc(Cl)cc(C(=O)O)c1Cl
not listed: CYP3A5 (gene 1577)
inactive: all other assays above

N#CC(Br)Br
not listed: CYP3A5 (gene 1577)
inactive: all other assays above

ClCCOCCCl
not listed: CYP3A5 (gene 1577)
inactive: all other assays above

Clc1ccc(C(c2ccc(Cl)cc2)C(Cl)Cl)cc1
active: [1] 9.55 µM | [2] 54.7 µM | [3] 22.4 µM | [4] 22.5 µM
not listed: CYP3A5 (gene 1577)
inactive: all other assays above

[Cl-].[Cl-].[Hg+2]
active: [7] 24.1 µM
inactive: all other assays above

CC(C)(OOC(C)(C)c1ccccc1)c1ccccc1
active: [1] 40.4 µM
not listed: CYP3A5 (gene 1577)
inactive: all other assays above

CCCCCCCCCCCCCN1CC(C)OC(C)C1 (centres undefined)
inactive: all assays above

CC(C)(O)c1cnn2c(-c3ccc(F)c(-c4c(F)cccc4C#N)c3)cnc2n1
active: [2] 1.57 µM | [3] 1.71 µM | [4] 4.14 µM
not listed: CYP3A5 (gene 1577)
inactive: all other assays above

c1ccc2c(c1)-c1cccc3cccc-2c13
active: [1] 9.36 µM | [2] 50 µM
not listed: [3] | [4]
inactive: all other assays above

CN(C)[C@@H]1C(=O)C(C(N)=O)=C(O)[C@@]2(O)C(=O)C3=C(O)c4c(O)cccc4[C@@](C)(O)[C@H]3C[C@@H]12
not listed: CYP3A5 (gene 1577)
inactive: all other assays above

CCOc1cccc(C2(N3CCN(c4ccccc4)CC3)CCC(C)CC2)c1 (centres undefined)
not listed: CYP3A5 (gene 1577)
inactive: all other assays above

OCCOCCO
inactive: all assays above

CCN(CC)N=O
not listed: [4]
inactive: all other assays above

Oc1ccc2ccc3cccc4ccc1c2c34
active: [4] 50 µM
not listed: CYP3A5 (gene 1577)
inactive: all other assays above

[O-][Cl+]O
not listed: [3] | [4]
inactive: all other assays above

COP(=S)(OC)SCN1C(=O)c2ccccc2C1=O
not listed: [2]
inactive: all other assays above

CC(O)CCO (centres undefined)
not listed: CYP3A5 (gene 1577)
inactive: all other assays above

CCCCCCCCOC(=O)c1ccc(C(=O)OCCCCCCCC)c(C(=O)OCCCCCCCC)c1
not listed: CYP3A5 (gene 1577)
inactive: all other assays above

CCCCOC(=O)c1ccccc1C(=O)OCc1ccccc1
not listed: CYP3A5 (gene 1577)
inactive: all other assays above

CC(C)(C)OOC(=O)c1ccccc1
not listed: CYP3A5 (gene 1577)
inactive: all other assays above

COc1cc(C=O)cc2c1[C@H](COC(N)=O)[C@]1(OC(C)=O)ON2C[C@H]2[C@@H]1N2C(C)=O
active: [2] 0.701 µM | [3] 0.0669 µM | [4] 0.417 µM | [5] 1.06 µM | [6] 0.312 µM | [7] 21.8 µM
inactive: [1] | [8] | [9]

O=C(Oc1ccc(Br)cc1)N1CCN2CCC1CC2
active: [2] 31.6 µM | [3] 40 µM
not listed: CYP3A5 (gene 1577)
inactive: all other assays above
